Compound activity from PubChem BioAssay.
A selection: hits, their analogues and other compounds. The true share with any hit is near 3.4%.
sPLA2-III inh: human group III sPLA2 inhibitors, primary screen, biochemical, QFRET, BODIPY PC-A2 liposome substrate | inhibition, % at 12.2 µM | AID 743126, 2013 | 0.56% of 370,000 active | QFRET BODIPY PC-A2 liposome hydrolysis, fluorescence;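 active means inhibition above mean plus 3 SD of compounds lying within the high and low control bounds, cut at about 19% in these data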;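 further: 0% = median of test compound wells and 100% = no enzyme DMSO wells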
proKLK7 act: proKLK7 zymogen activators, primary screen, biochemical, fluorescence intensity; purified proKLK7, EDANS-DABCYL substrate fluorescence; 100% is mature enzyme control, 0% vehicle; activation, % at 7 µM; 0.9% of 370,000 active; AID 652039, 2013;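 active means activation above the mean of all tested compounds plus 3 SD, computed per campaign excluding outliers beyond control limits, cut at about 13% in these data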
ADAM10 inh: human ADAM10 inhibitors, primary screen, biochemical, QFRET, HTS. recombinant ADAM10, EDANS/DABCYL FRET peptide cleavage, 3 h. inhibition, % at 7 µM. 0.62% of 370,000 active. AID 720582, 2013;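 active means inhibition above a per-campaign cutoff equal to the mean of compounds falling between control-based bounds plus 3 SD, cut at about 20% in these data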;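 further: 0% = DMSO wells while the 100% control is not disclosed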
PLCb3 inh: human PLC-beta3 inhibitors, primary screen, biochemical, fluorescence; 1-phosphatidylinositol 4,5-bisphosphate phosphodiesterase beta-3 (Homo sapiens), Q01970; Purified PLC-beta3, fluorogenic substrate; inhibition, % at 12.2 µM; 0.18% of 370,000 active; AID 720704, 2013; in the data active means inhibition above about 11%;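 further: 0% = median of compound wells on plate and 100% = full blocker control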
PLCg1 inh: PLC-gamma1 enzyme inhibitors, primary screen, biochemical, fluorescence, purified enzyme; fluorogenic substrate; inhibition, % at 12.2 µM; 0.84% of 370,000 active; AID 720700, 2013; in the data active means inhibition above about 9.5%
ADAM17 inh: ADAM17 inhibitors, primary screen, biochemical, QFRET | recombinant ADAM17, EDANS/DABCYL FRET peptide cleavage | inhibition, % at 6.95 µM | 0.83% of 370,000 active;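 active means inhibition above the mean of compounds lying between control limits plus 3 SD, set per campaign, cut at about 8.5% in these data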;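 further: 0% = DMSO-only wells as the low control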
Target sequence (P78536 215-824 limits assumed): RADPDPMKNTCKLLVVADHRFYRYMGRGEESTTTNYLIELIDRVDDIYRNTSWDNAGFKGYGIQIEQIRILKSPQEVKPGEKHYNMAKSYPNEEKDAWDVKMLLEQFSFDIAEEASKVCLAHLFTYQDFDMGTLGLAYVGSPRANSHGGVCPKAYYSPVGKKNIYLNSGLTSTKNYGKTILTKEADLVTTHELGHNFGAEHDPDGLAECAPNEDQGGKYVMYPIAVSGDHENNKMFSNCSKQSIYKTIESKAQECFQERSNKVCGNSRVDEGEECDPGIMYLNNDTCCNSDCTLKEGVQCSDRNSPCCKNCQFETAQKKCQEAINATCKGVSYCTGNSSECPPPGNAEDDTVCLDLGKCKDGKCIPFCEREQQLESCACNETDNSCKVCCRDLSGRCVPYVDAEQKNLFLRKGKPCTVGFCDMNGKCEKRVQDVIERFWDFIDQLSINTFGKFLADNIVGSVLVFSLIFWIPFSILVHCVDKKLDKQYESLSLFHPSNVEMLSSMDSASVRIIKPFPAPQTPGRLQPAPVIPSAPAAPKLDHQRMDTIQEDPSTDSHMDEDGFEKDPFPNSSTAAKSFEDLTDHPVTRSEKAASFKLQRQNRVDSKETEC
ADAM10 ctr: ADAM10 inhibitors, counter-screen for ADAM17 exosite inhibitor project, biochemical, FRET, human ADAM10 | shares compounds with ADAM17 inh | recombinant ADAM10, EDANS/DABCYL FRET peptide cleavage, 3 h | inhibition, % at 6.95 µM | 47% of 2,900 active;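 active means mean inhibition over the triplicate runs exceeds the activity threshold set in the earlier primary screen, cut at about 20% in these data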;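 further: 0% = DMSO wells and 100% = marimastat wells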
ADAM17 confirm: ADAM17 inhibitors, hit retest, confirmation, biochemical, QFRET peptide cleavage | shares compounds with ADAM17 inh | recombinant ADAM17, EDANS/DABCYL QFRET peptide cleavage | inhibition, % at 6.95 µM | 65% of 2,900 active;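 active means mean inhibition across replicates above the hit cutoff set in the primary screen, cut at about 8.5% in these data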;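 further: 0% = DMSO wells and 100% = marimastat wells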
* = called active by the depositor; i = inactive; / = no result shown.

SMILES | sPLA2-III inh | proKLK7 act | ADAM10 inh | PLCb3 inh | PLCg1 inh | ADAM17 inh | ADAM10 ctr | ADAM17 confirm
Cc1cc(Cl)ccc1C(O)c1ncc(-c2cccc(C(F)(F)F)c2)[nH]1 (stereo unspecified) | -4 | 0 | 14 | -2 | 0 | 9.2* | 40* | 18*
CCc1cc2c3c(c(=O)oc2cc1OC(C)C(=O)O)CCCC3 (stereo unspecified) | -3 | 5 | i | -129 | -102 | -369 | / | /
CCc1ccccc1Nc1cc(C(=O)NCc2ccccn2)c2ccccc2n1 | -11 | 1 | 18 | -40 | -29 | 9.0* | -2 | 8
CC(=O)N1C[C@H]2CON(C)[C@H]2C[C@H]1c1ccccc1-c1ccccc1 | 3 | 0 | -1 | 7 | 2 | 1 | / | /
Cc1ccc2ccccc2c1C(O)c1ncc(-c2cccc(C(F)(F)F)c2)[nH]1 (stereo unspecified) | -19 | 0 | 12 | -2 | -3 | 12* | 26* | 15*
O=C(CSc1nnc(COc2ccc(Cl)cc2)n1Cc1ccco1)Nc1cccc2ccccc12 | -31 | 0 | 16 | 2 | -1 | 9.3* | 36* | 18*
COc1cccc(N=C2SC(C(=O)Nc3ccc(F)cc3)CC(=O)N2C)c1 (stereo unspecified) | -19 | 0 | 7 | -3 | 1 | 10* | 25* | 11*
CN(C)c1ccc(C(CNS(=O)(=O)c2ccc3ccccc3c2)c2c[nH]c3ccccc23)cc1 (stereo unspecified) | -20 | -5 | 19 | -11 | -9 | 9.1* | 26* | 20*
COc1ccc(-c2cc(C3CCN(Cc4ccc([N+](=O)[O-])cc4)CC3)[nH]n2)cc1 | -7 | 0 | 5 | -4 | -2 | 0 | / | /
COc1ccc(-n2nc(C)c3c(=O)c4c([nH]c32)CCCC4)cc1 | 5 | 0 | 3 | -2 | 3 | 1 | / | /
CSCSC1=C(C#N)C(c2ccccc2Cl)C(C(C)=O)=C(C)N1 (stereo unspecified) | 7 | 0 | 4 | -1 | 4 | 15* | 10 | 9.3*
c1nc(NCc2ccc3c(c2)OCO3)c2cc(-c3ccoc3)ccc2n1 | -8 | 1 | -3 | 5 | 1 | 9.9* | -12 | 3
COC(=O)c1cc2c(c3c4cc(F)ccc4n(S(=O)(=O)c4ccccc4)c13)C(=O)N(Cc1ccc(N(C)C)cc1)C2 | 6 | -1 | -8 | -6 | -8 | 1 | / | /
Cc1ccccc1C(=O)NCCCNC(=O)c1ccco1 | 3 | 1 | -2 | -3 | -2 | 0 | / | /
CCCCOc1ccc(NC(=O)CN2CCN(Cc3ccccc3)CC2)cc1 | -10 | 0 | 14 | 0 | 5 | 8.8* | -2 | 4
CCc1nc2ccccc2c(C(=O)OCc2nc3ccccc3c(=O)[nH]2)c1C | 4 | 1 | -47 | -14 | -7 | -12 | / | /
CCOc1ccccc1NC(=O)C(OC(=O)c1ccc(O)cc1)c1ccccc1 (stereo unspecified) | -50 | 0 | 19 | -1 | -4 | 9.6* | 33* | 20*
O=C(CN1C(=O)NC2(CCCC2)C1=O)OCc1cc(=O)n2cc(Br)ccc2n1 | 2 | 0 | -2 | -11 | 0 | -5 | / | /
C[n+]1ccc2[nH]c3ccccc3c2c1 | 2 | 1 | -52 | -18 | -16 | -13 | / | /
OC(c1ccccc1)(c1ccccc1)C1CCN(CCCNc2ccc(C(F)(F)F)cc2)CC1 | -9 | 1 | 17 | 7 | 6 | 9.4* | 20 | 11*
COC(=O)C1=C(C)N(Cc2cccc(C(F)(F)F)c2)C(=NCc2ccc(C(F)(F)F)cc2)NC1c1cccc(C(F)(F)F)c1 (stereo unspecified) | -13 | 0 | -3 | 7 | 3 | 0 | / | /
O=C1c2ccccc2C(=O)N1CCCc1cn(C[C@H]2CC[C@H](Cn3cc(CCCN4C(=O)c5ccccc5C4=O)nn3)O2)nn1 | 2 | 0 | -3 | 6 | 2 | 3 | / | /
CN(C)N1C(=O)c2c(Cl)c(Cl)c(Cl)c(Cl)c2C1=O | 15 | 0 | -1 | -1 | -3 | -2 | / | /
Cc1ccc(CCNC(=O)CCCn2nc(C)c3c(C)n(-c4ccc(C)cc4)nc3c2=O)cc1 | 1 | 0 | 11 | -4 | 7 | 11* | 5 | 6
CCCCOC(=O)c1ccc(NC(=O)Nc2ccc(OC)c(OC)c2)cc1 | -51 | 0 | 18 | -3 | -1 | 12* | 27* | 13*
SMILES | sPLA2-III inh | proKLK7 act | ADAM10 inh | PLCb3 inh | PLCg1 inh | ADAM17 inh | ADAM10 ctr | ADAM17 confirm
Cc1ccc(OCc2nnc(SCC(=O)Nc3cccc4ccccc34)n2Cc2ccco2)cc1 | -32 | 0 | 17 | 1 | 2 | 10.0* | 39* | 19*
Cc1ccc(S(=O)(=O)N(C)C)cc1NC(=O)[C@H](Cc1ccccc1)N1C(=O)c2ccccc2C1=O | -13 | 0 | 4 | 3 | 2 | 1 | / | /
Cc1ccc(OCc2nnc(N)s2)cc1 | -4 | 1 | -2 | -2 | 0 | 0 | / | /
CN(Cc1ccccc1)S(=O)(=O)c1ccc(NC(=O)C2CCCCC2C(=O)O)cc1 (stereo unspecified) | 1 | 0 | -16 | -8 | 3 | -4 | / | /
C[C@H](CO)N1C[C@H](C)[C@@H](CN(C)S(=O)(=O)c2ccccc2)Oc2c(NC(=O)c3ccncc3)cccc2C1=O | -2 | 0 | 4 | 0 | 6 | 11* | 2 | 6
OC(c1ccc(-c2ccccc2)cc1)c1ncc(-c2ccc(C(F)(F)F)cc2)[nH]1 (stereo unspecified) | -12 | 0 | 6 | -83 | 2 | 9.1* | 23* | 13*
O=C(NC(Cc1ccccc1)C(=O)O)/C(=C/c1ccccc1)NC(=O)c1ccco1 (stereo unspecified) | 9 | 0 | -6 | -31 | -17 | 0 | / | /
COc1ccc(C2CC(c3ccccc3)=NN2C(=O)c2ccc(F)cc2)cc1 (stereo unspecified) | 4 | 0 | 6 | 0 | -1 | -3 | / | /
Cc1ccc(S(=O)(=O)N2C[C@@H]3[C@H]4CC[C@H](C4)[C@@H]3[C@@H](C)[C@@H]2C2CCCCC2=O)cc1 (stereo partly specified) | -2 | 1 | -4 | 2 | 1 | -2 | / | /
CC1=Nc2cc(C(=O)NCCN3CCOCC3)ccc2Sc2c(C)ccc(C)c21 | -15 | 1 | 1 | -6 | 6 | 9.3* | -15 | 0
